Results published in PubChem BioAssay (NCATS).
“And” between values parts separate entries of the source, which are not always exact repeats. Identical values can stand only once. Records with an inconclusive call do not appear. The source made the active and inactive calls. Calls follow the shape of the dose curve; as a rule, active = well fitted inhibition curve with a large enough effect; inconclusive = small, poorly fitted or top-dose-only effect; inactive = no such curve, though single readings can be large or run the other way.

Tested on: not listed separately
Assay: Primary qHTS for inhibitors of nuclear receptor binding SET domain protein 2 (NSD2) in an RCH-ACV wild type WT cells (2C) (AID 1645877); also: nearly all actives have a fitted effect of over 70% in size; also: potency is read from the fitted curve at half-maximal effect
Settings: RCH-ACV (leukaemia line) NSD2 WT (2C) viability, CellTiter-Glo, 72 h; series mostly up to 44.9 µM

Row | Structure (SMILES) | Potency
1 | O=C(NCC1CCN(Cc2cccc(Cl)c2)CC1)[C@@H]1CCCN(c2ncnc3c2nc2n3CCCC2)C1 | inactive
2 | CCC(C)C1NC(=O)C(Cc2ccccc2)NC(=O)C(CCCCCC(=O)C(O)CO)NC(=O)C2CCCCN2C1=O (configuration not stated) | 2.16 µM (active)
3 | CC(=O)OC1[C@H]2[C@@H](C[C@@H](C)[C@@H]3C=CC(=O)[C@@]13C)OC(=O)[C@@H]2C (some centres not stated) | 7.28 µM (active)
4 | C=C1C(=O)O[C@@H]2/C=C(\CO)CC/C=C(/C=O)C[C@@H](O)[C@@H]12 | 4.09 µM (active)
5 | C1=C/COCc2cc(ccc2OCCN2CCCC2)Nc2nccc(n2)-c2cccc(c2)COC/1 | 258 nM (active) and 417 nM (active)
6 | COC(=O)Nc1cc(Nc2cc(NC3CC3)c3ncc(C#N)n3n2)c(Cl)c(N2CCN(C)CC2)c1 | 0.372 µM (active)
7 | O=C(O)CSc1cc(NS(=O)(=O)c2ccc(Br)cc2)c2ccccc2c1O | 4.09 µM (active)
8 | CC1(C)CC[C@]2(C(=O)O[C@@H]3O[C@H](CO)[C@@H](O)[C@H](O)[C@H]3O)CC[C@]3(C)C(=CCC4[C@@]5(C)CC[C@H](O[C@@H]6O[C@H](C(=O)O)[C@H](O)[C@H](O)[C@H]6O)C(C)(C)C5CC[C@]43C)[C@@H]2C1 (some centres not stated) | 5.41 µM (active)
9 | C=C1C(=O)O[C@H]2C[C@@H](C)[C@@H]3CCC(=O)[C@@]3(C)C[C@H]12 | 3.65 µM (active)
10 | CC(=O)[C@H]1CC[C@H]2[C@@H]3CC=C4C[C@@H](OS(=O)(=O)O)CC[C@]4(C)[C@H]3CC[C@]12C | inactive
11 | Cc1c[nH]c2ncnc(N3CCC(CN)(C(=O)Nc4cccc(OC(=O)N(C)C)c4)CC3)c12 | 10.5 µM (active) and 11.8 µM (active)
12 | O=C(Nc1ccccc1Cl)c1cnc2ccc(C3CCNCC3)cn12 | 2.3 µM (active)
13 | CC(C)C[C@H](C(=O)O)c1cc(-c2ccc(C(F)(F)F)cc2)cc(-c2ccc(C(F)(F)F)cc2)c1 | 11.5 µM (active)
14 | Nc1nc(NC2CC2)cc(-c2cccc(Cl)c2Cl)n1 | 2.58 µM (active)
15 | C=C1C(=O)O[C@H]2C1CCC(C)=C1C(=O)C=C(C)[C@@]12O (some centres not stated) | 12.9 µM (active)
16 | C=C1CC[C@@H]2[C@](C)(CO)[C@H](O)CC[C@@]2(C)[C@@H]1CC(=O)C1=CCOC1=O | inactive
17 | C=C(C)C(=O)O[C@H]1C[C@@](C)(O)C2(O)CCC(C)(/C=C3/OC(=O)C(COC)=C31)O2 (some centres not stated) | 0.713 µM (active)
18 | C[C@@H]1C[C@H]2O[C@@]3(O[C@@H]2C(C)(C)O)C(O)[C@@]2(C)C4CCC5C(C)(C)[C@@H](O[C@H]6OC[C@H](O)[C@@H](O)[C@@H]6O)CC[C@@]56C[C@@]46CC[C@]2(C)C13 (some centres not stated) | inactive
19 | C=C(C)C1CC(O)C(C)C12CC(O)C1(C)OC1C2O (configuration not stated) | 3.25 µM (active)
20 | NC(=O)c1ccccc1Nc1ccnc(Nc2cccc(O)c2)n1 | 0.833 µM (active)
21 | O=c1cc(OCc2ccc(F)cc2)ccn1-c1ccc(OCCN2CCCC2)cc1 | 8.17 µM (active)
22 | Cc1[nH]c(/C=C2\C(=O)Nc3ccc(S(=O)(=O)N(C)c4cccc(Cl)c4)cc32)c(C)c1C(=O)N1CCN(C)CC1 | 7.28 µM (active) and 5.25 µM (active)
23 | COc1cc(/C=C2\CCCN([C@@H](C)c3ccc(F)cc3)C2=O)ccc1-n1cnc(C)c1 | 12.9 µM (active)
24 | C=C1C(=O)O[C@@H]2C(OC(=O)/C(C)=C\C)/C(C)=C\C(=O)/C=C(\C)C[C@H](O)[C@@H]12 (some centres not stated) | 1.6 µM (active)
25 | COc1ccc2[nH]c(=O)c3c(c2c1)OC(C)(C)C=C3 | 14.5 µM (active)

Biological target: Catechol O-methyltransferase (Homo sapiens) (UniProt P21964)
Sequence (P21964 whole entry, looked up): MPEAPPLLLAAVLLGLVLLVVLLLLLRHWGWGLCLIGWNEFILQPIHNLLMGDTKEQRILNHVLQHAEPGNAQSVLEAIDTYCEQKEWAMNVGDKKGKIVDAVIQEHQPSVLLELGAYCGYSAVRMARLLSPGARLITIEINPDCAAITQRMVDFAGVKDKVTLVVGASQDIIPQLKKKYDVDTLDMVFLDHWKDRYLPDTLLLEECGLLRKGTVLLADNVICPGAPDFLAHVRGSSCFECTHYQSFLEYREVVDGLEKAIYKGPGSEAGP
Assay: Confirmatory Screen for Target Class Profiling of Small Molecule Inhibitors of Methyltransferases (AID 1745852)
Settings: MTase-Glo luminescence, SAH detection, recombinant enzyme; measured here: COMT max response; stronger effect = lower value

Row | Structure (SMILES) | activity [%]
26 | CN(C)CC1CCn2c(c(C3=C(c4cn(C)c5ccccc45)C(=O)NC3=O)c3ccccc32)C1 (configuration not stated) | -13.6
27 | CCn1c2ccccc2c2cc(Nc3ccnc(NCCCN4CCOCC4)n3)ccc21 | -20
28 | COC1C=C(C)C(O)(CO)C2(C)CCCC(C)(C)C12 (configuration not stated) | -68.4
29 | Fc1ccc2[nH]ccc2c1-c1nc(N2CCOCC2)c2sc(CN3CCN(CC4CC4)CC3)cc2n1 | -1.17
30 | C=C1C(=O)O[C@@H]2/C=C(\CO)CC/C=C(/C=O)C[C@@H](O)[C@@H]12 | -63.7
31 | CC1(C)CC[C@]2(C(=O)O[C@@H]3O[C@H](CO)[C@@H](O)[C@H](O)[C@H]3O)CC[C@]3(C)C(=CCC4[C@@]5(C)CC[C@H](O[C@@H]6O[C@H](C(=O)O)[C@H](O)[C@H](O)[C@H]6O)C(C)(C)C5CC[C@]43C)[C@@H]2C1 (some centres not stated) | -55
32 | Cc1c[nH]c2ncnc(N3CCC(CN)(C(=O)Nc4cccc(OC(=O)N(C)C)c4)CC3)c12 | -12.7
33 | CC(C)C[C@H](C(=O)O)c1cc(-c2ccc(C(F)(F)F)cc2)cc(-c2ccc(C(F)(F)F)cc2)c1 | -6.76
34 | Nc1nc(NC2CC2)cc(-c2cccc(Cl)c2Cl)n1 | -8.02
35 | NC(=O)c1ccccc1Nc1ccnc(Nc2cccc(O)c2)n1 | -4.04
36 | Cc1[nH]c(/C=C2\C(=O)Nc3ccc(S(=O)(=O)N(C)c4cccc(Cl)c4)cc32)c(C)c1C(=O)N1CCN(C)CC1 | -10.8
37 | COc1cc(/C=C2\CCCN([C@@H](C)c3ccc(F)cc3)C2=O)ccc1-n1cnc(C)c1 | -8.51
